This is an account of results in PubChem BioAssay AID651821 (The Scripps Research Institute Molecular Screening Center, 2012).

Screen size: about 370,000 compounds; about 4,700 (1.3%) were called active. This is one part of a sample in which actives are shown more often than they occur. A number with no mark means an inactive call.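 Rule for the calls: active = inhibition above the plate cutoff, the mean of all test compounds on that plate plus 3 SD (cut at about 35% in these data); inactive = the rest.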

This assay can be described thus: binders of r(CAG) RNA repeats, primary screen, biochemical, fluorescence (AID 651821).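 Note: 0% = DMSO alone and 100% = 100 µM mitoxantrone as full dye displacement; higher means more dye released from RNA so lower well fluorescence.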 The following applies: r(CAG) RNA repeat, TO-PRO-1 dye displacement fluorescence; at 3 µM; hits give high values.
In general, inhibition refers to the change of the read-out against control, counted positive when it falls. With `COC(=O)C[C@@H]1CC[C@H]2[C@@H](COc3ccc(NS(=O)(=O)CC(F)(F)F)cc3C(=O)N2C)O1`, the inhibition was 2.52%.

As for `O=C(Nc1ccccc1)N1CCN(Cc2nc3ccccc3c(=O)[nH]2)CC1`, the inhibition is -0.05%.

`Cc1ccc(SC(C)C(=O)NCc2ccc(F)cc2)cc1` (stereo not drawn): the inhibition is -0.76%.

Take `Cc1ccc(CSc2nc(-c3ccccc3)c(C#N)c(=O)[nH]2)cc1`: the inhibition is 84.2% (active).

Take `O=C(Nc1nncs1)c1cccc(S(=O)(=O)N2CCCCC2)c1`: the inhibition is 0.89%.

As for `CCCc1cc(=O)[nH]c(SCC(=O)Nc2sc3c(c2C#N)CCCC3)n1`, the inhibition is 40.9% (active).

Turning to `Cn1cc(S(=O)(=O)Nc2ccc(Cl)cc2Cl)c(=O)n(C)c1=O`, the inhibition was 1.76%.

Regarding `COC(=O)c1c(-c2ccc(OC)cc2)c2c(c3c4cc(OC)ccc4n(S(=O)(=O)c4ccc(F)cc4)c13)C(=O)N(C)C2`, the inhibition is 14.1%.

As to `CCSc1nc(-c2ccc(OC)cc2)cc(-c2ccc(OC)cc2)c1C#N`, the inhibition was 0.76%.

On to `Cc1noc(C)c1S(=O)(=O)Nc1ccc(C(=O)O)cc1`, for which the inhibition was -0.8%.

`COc1ccc(NC(=O)CSc2nc(NS(=O)(=O)c3ccc(C)cc3)cc(=O)[nH]2)cc1`: the inhibition is 13.4%.

`C=CCNc1nc(N)c(C(=C(C#N)C#N)c2ccccc2)s1`: the inhibition was 35.8% (active).

For `O=C1NC(=O)C2C1C(c1ccc([N+](=O)[O-])cc1)=NN2Cc1ccccc1` (stereo not drawn), the inhibition was 10.9%.

As to `Cc1ccc2nc(SCC(=O)N3CC(C)OC(C)C3)nc(=O)n2c1` (stereo not drawn), the inhibition was -10.3%.

Take `CC1(C(=O)NS(=O)(=O)c2cccs2)CCN1C(=O)Cc1ccc(-c2ccccc2)cc1` (stereo not drawn): the inhibition was 40.2% (active).

In the case of `COc1ccc(Cl)cc1C=CC=NNC(=O)c1ccncc1`, the inhibition is 1.27%.

`CCC(Oc1ccccc1C)C(=O)Nc1ccc(S(=O)(=O)Nc2cc(C)on2)cc1` (stereo not drawn): the inhibition was 20.8%.

In the case of `O=C(O)c1ccc(N=NN2CCOCC2)cc1`, the inhibition was 3%.

Turning to `COc1ccc(-n2c(COc3ccc(C)cc3)nnc2SCC(=O)Nc2ccc(Oc3ccccc3)cc2)cc1`, the inhibition was 5.38%.

With `CCc1cc(-c2nnc(SCC(=O)NC3CC3)n2C)cs1`, the inhibition is -0.55%.

With `O=c1oc2ccccc2cc1-c1csc(Nc2ccc(O)cc2)n1`, the inhibition is 38.9% (active).

Take `COc1cccc(N(C)C(=O)[C@@H](C)[C@@H](O)c2ccc3ccccc3c2)c1`: the inhibition is -1.62%.

For the molecule `O=C(CN1CCN(c2ncc(C(F)(F)F)cc2Cl)CC1)Nc1ccc2c(c1)OCO2`, the inhibition is -4.82%.

Consider `Cc1cc(/C=N/Nc2ccc([N+](=O)[O-])cn2)c(C)n1-c1cccc(C(=O)O)c1`, for which the inhibition is 47.8% (active).

`Cc1ccc(C(=O)N(Cc2ccccn2)CC2CCCO2)cc1` (stereo not drawn): the inhibition is -0.73%.

Regarding `CCc1ccc(NC(=O)CCNS(=O)(=O)c2cccs2)cc1`, the inhibition is -0.02%.

Turning to `N#Cc1cccc(C(=O)NCC2CCN(C(=O)C(=O)c3cc4ccccc4o3)CC2)c1`, the inhibition is 2.89%.

Consider `Cc1ccccc1CSc1nnc(-c2ccccc2)c(=O)[nH]1`, for which the inhibition was 6.58%.

On to `COc1cccc(-c2cc(CNC(=O)[C@@H](Cc3ccccc3)NC(=O)[C@H]3O[C@@H](n4cnc(C(N)=O)n4)[C@H](O)[C@@H]3O)no2)c1`, for which the inhibition was 6.53%.

`O=C(NNc1c2ccccc2nc2ccccc12)c1cc2ccccc2cc1O`: the inhibition was 49.2% (active).

For `COc1ccc(-c2csc3ncnc(N4CCN(S(=O)(=O)c5cccc(F)c5)CC4)c23)cc1`, the inhibition is 3.79%.

As for `O=C(Nc1nonc1-c1ccc(Cl)cc1)c1ccco1`, the inhibition was -0.35%.

On to `CCc1ccc(C2=CC(=O)CC(C)(C)C2=O)cc1`, for which the inhibition is 3.63%.

Consider `NC(c1csc(NC(=O)Nc2cccc(C(F)(F)F)c2)n1)C1CCCCC1` (stereo not drawn), for which the inhibition is 35.2% (active).

With `CC(C)(C)OC(=O)NCc1cc(F)ccc1/C=C/S(=O)(=O)NCCc1ccccc1`, the inhibition was -0.33%.

As to `CCCCCCC(=O)Nc1nc(C)c(-c2csc(Nc3cc(Cl)ccc3OC)n2)s1`, the inhibition was 41.8% (active).

On to `COc1ccc(NS(=O)(=O)c2cc(NC(=O)CC(=O)c3ccc([N+](=O)[O-])cc3)ccc2C)cc1`, for which the inhibition is 42.4% (active).

Take `Clc1ccc(C(Cn2ccnc2)OCc2ccsc2Cl)c(Cl)c1` (stereo not drawn): the inhibition was 2.12%.

Turning to `CCCNC(=O)C1(C)CCN1C(=O)Cc1ccc(-c2ccccc2)cc1` (stereo not drawn), the inhibition was 0.2%.

Take `COC(=O)[C@]12C[C@H](CC(=O)NCc3ccccc3)C(=O)N(CCC3=CCCCC3)C1=C[C@H](C(C)C)O[C@@H]2C1CC1`: the inhibition is 3.49%.

Consider `Cc1cccc(NS(=O)(=O)c2ccc(C)c(C(=O)NCC(c3ccccc3)N(C)C)c2)c1` (stereo not drawn), for which the inhibition was -4.14%.

Turning to `Cc1cc(NS(=O)(=O)c2ccccc2)no1`, the inhibition was -0.66%.

As for `Nc1cccc(-c2cc(-c3ccccc3)nc(-c3cccc(N)c3)n2)c1`, the inhibition was 35.3% (active).

In the case of `O=C(NCc1cccs1)C1CCCN(S(=O)(=O)c2ccc([N+](=O)[O-])cc2)C1` (stereo not drawn), the inhibition is 1.56%.

As for `COc1ccc(-n2c(COc3ccccc3)nnc2SCC(=O)Nc2ccc3c(c2)OCO3)cc1`, the inhibition was 3.35%.

In the case of `O=C(C(=O)N1CCC(CNS(=O)(=O)Cc2ccccc2)CC1)c1cc2ccccc2o1`, the inhibition was 3.81%.

For `COc1ccc(COC(=O)NC(C(=O)O)c2ccccc2)cc1` (stereo not drawn), the inhibition was 41.2% (active).

Take `O=C(NCC1(N2CCCCC2)CCCCC1)c1cccc(S(=O)(=O)Nc2ccccc2Cl)c1`: the inhibition was 16.6%.

Take `CCCOc1ccc(Oc2c(Cl)cnn(Cc3cccc4ccccc34)c2=O)cc1`: the inhibition is 6.74%.

`O=C(Nc1cccc(F)c1)N1C2CCC1CC(O)(c1cccnc1)C2` (stereo not drawn): the inhibition is -2.98%.

`COc1cccc(CN(C)CC(=O)Nc2sc3c(c2C#N)CCC3)c1`: the inhibition is -1.59%.

Regarding `CN(Cc1ccccc1)CC(O)COc1ccc(CNCc2cc3ccccc3s2)cc1` (stereo not drawn), the inhibition was -2.3%.

Regarding `C=CCN=C1NC(c2cccc(C(F)(F)F)c2)C(C(=O)OC)=C(C)N1C` (stereo not drawn), the inhibition is 6.1%.
